Assay results: PubChem BioAssay AID720504 (National Center for Advancing Translational Sciences (NCATS), 2013)
Out of some 360,000 compounds screened, about 10,000 (2.8%) were called active. About 4% were inconclusive and are not listed. Only a selection was taken, and actives are over-represented in it overall. A number with no mark means an inactive call. Calls come from the whole dose curve; as a rule, active = well fitted inhibition curve with a large enough effect; inconclusive = small, poorly fitted or top-dose-only effect; inactive = flat fitted curve, though single readings scatter.

These molecules were tested against Serine/threonine-protein kinase PLK1 (Homo sapiens) (UniProt P53350) (assay: qHTS for Inhibitors of PLK1-PDB (polo-like kinase 1 - polo-box domain): Primary Screen). Conditions: Plk1 PBD binding of FITC phosphopeptide, fluorescence polarization.
Serine/threonine-protein kinase PLK1 (Homo sapiens), sequence (P53350 whole entry, looked up, the tested form may be a part): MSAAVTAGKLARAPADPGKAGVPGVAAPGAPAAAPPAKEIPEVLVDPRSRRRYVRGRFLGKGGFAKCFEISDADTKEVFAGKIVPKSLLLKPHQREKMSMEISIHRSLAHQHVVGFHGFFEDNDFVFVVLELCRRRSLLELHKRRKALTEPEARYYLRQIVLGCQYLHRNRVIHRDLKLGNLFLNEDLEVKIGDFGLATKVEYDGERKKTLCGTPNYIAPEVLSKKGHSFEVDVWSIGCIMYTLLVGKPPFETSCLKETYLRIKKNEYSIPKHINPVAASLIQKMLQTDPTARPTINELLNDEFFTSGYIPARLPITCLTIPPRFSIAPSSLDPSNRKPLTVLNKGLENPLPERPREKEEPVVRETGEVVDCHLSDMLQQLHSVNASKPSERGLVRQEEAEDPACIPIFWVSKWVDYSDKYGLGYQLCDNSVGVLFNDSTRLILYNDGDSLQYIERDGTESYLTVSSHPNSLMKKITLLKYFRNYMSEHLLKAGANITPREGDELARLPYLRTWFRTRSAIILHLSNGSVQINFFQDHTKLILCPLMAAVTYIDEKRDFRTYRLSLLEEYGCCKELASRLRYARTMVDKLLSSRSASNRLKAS
% is set by controls: 0 for no effect and ±100 for the full control effect; potency is the fitted concentration of half-maximal effect.
Note: nearly all actives have a fitted effect of over 65% in size.
Throughout, for max response, negative = inhibition: series mostly up to about 57 µM.

Compound | max response, negative = inhibition | Potency
COC(=O)c1c(C)[nH]c(C)c1-c1ccc([N+](=O)[O-])cc1 | -17.8% | –
CN(Cc1ccc(C(F)(F)F)cc1)C(=O)[C@H]1O[C@@H](n2cnc3c(N)ncnc32)[C@H](O)[C@@H]1O | -3.67% | –
CC(=O)NN=C(C)c1ccc(NC(=O)C2CC2)cc1 | -11.2% | –
Fc1ccc(/C=N/n2c(COc3ccccc3)n[nH]c2=S)cc1 | – | 23.8 µM (active)
COc1cccc(-n2nc(C(=O)N3CCN(Cc4ccccc4)CC3)c3ccccc3c2=O)c1 | – | 29.9 µM (active)
COc1cccc(C(NC(C)=O)c2nc(-c3cnc4ccccc4c3)cs2)c1 (stereo not given) | -4.39% | –
COc1cccc2cc(-c3cc(=O)oc4cc(C)c(O)cc34)oc12 | -14.5% | –
CC(C)c1cc(C(=O)N(C)C2CCCN(Cc3ccccc3F)C2)n(C)n1 (stereo not given) | -5.2% | –
O=C(Nc1ccc(Cl)cc1)C1Cc2c(-c3ccc4c(c3)OCO4)ccnc2O1 (stereo not given) | -2.05% | –
CC(C)(C)c1cc(CN2CCN(CCC#N)CC2)cc(C(C)(C)C)c1O | – | 8.44 µM (active)
CC(C)c1nc(SCC(=O)Nc2cccc(C(=O)O)c2)c2c3c(sc2n1)CCCC3 | – | 42.3 µM (active)
Cc1ccc(C(=O)N2CCCC2)c(F)c1F | – | 21.2 µM (active)
CCN1CCC2(CC1)N=C(c1ccc(F)cc1)C(=S)N2C(=O)c1ccc(C)cc1 | – | 15 µM (active)
CCCNC(=S)N1CCC(NC(=O)c2ccc(OC)cc2)CC1 | -7.7% | –
CC1(C(=O)NCc2ccccc2)CN(S(C)(=O)=O)CC(=O)N1CC(F)(F)F (stereo not given) | 3.31% | –
O=C(NNc1cc(Cl)ccc1Cl)c1cccnc1Cl | 7.67% | –
Cc1cccc(S(=O)(=O)N(C)C[C@H]2OCc3cnnn3CCCC(=O)N([C@@H](C)CO)C[C@H]2C)c1 | -16.9% | –
CC(=O)C1=CCC(c2ccccc2)N(S(=O)(=O)c2ccc(C)cc2)C1 (stereo not given) | -15.4% | –
Cc1cc(C)c(-c2c(O)c3ccccc3n(C)c2=O)c(C)c1 | -5.02% | –
COC(=O)c1ccc(N2CCOCC2)c(NC(=O)c2ccc3c(c2)OCCO3)c1 | 0.435% | –
O=c1oc2ccccc2cc1-c1cn(-c2ccccc2)c(=S)[nH]1 | -16.2% | –
O=C(O)COc1nsnc1N1CCOCC1 | -5.74% | –

Compound | max response, negative = inhibition | Potency
O=C(COC(=O)c1ccccc1)Nc1cccc(S(=O)(=O)N2CCOCC2)c1 | 10.6% | –
CC(Sc1nnnn1C1CCCCC1)C(=O)O (stereo not given) | – | 4.23 µM (active)
CCNC(=O)c1cc2c(c(-c3cccc(-c4cncnc4)c3)n1)[C@H](CCO)N(C(C)=O)C2 | -4.29% | –
Cc1ccc(-c2cnc(C(O)c3cc(Cl)cc(Cl)c3)[nH]2)cc1 (stereo not given) | 5.64% | –
Cc1cccc(C)c1NC(=O)COC(=O)c1c(C)nn(-c2ccccc2)c1C | 2.85% | –
CCC(CC)C(C(=O)NC1CCCC1)N1CCN(c2cc(C)nc3ccccc23)CC1 (stereo not given) | -1.11% | –
CSc1nccc(NC(=O)c2ccc(C(C)(C)C)cc2)n1 | -8.27% | –
O=C(COC(=O)c1cccc(Cl)c1Cl)NC1CCCCCC1 | -7.54% | –
CCCNC(=O)C1(C)CCCN(C(=O)c2oc3ccccc3c2C)C1 (stereo not given) | -5.78% | –
COC(=O)[C@@]1(Cc2ccc(F)cc2)[C@H]2c3cc(C(=O)N(C)C)n(CCc4c[nH]c5ccc(OC)cc45)c3C[C@H]2CN1C(=O)c1ccccc1 | -0.876% | –
CCCCCCn1c(=O)n2n(c1=O)C[C@]1(OC(=O)NCc3ccc(OC)c(OC)c3)CN(S(=O)(=O)c3ccc(C)cc3)C[C@]1(O)C2 | -2.55% | –
COC(=O)Cc1ccc(OC2(C)CCN(Cc3ccc4c(c3)OCCO4)C2)cc1 (stereo not given) | -7.87% | –
CC(O)(c1cccc(F)c1)c1nc(-c2ccc3c(c2)OCO3)cs1 (stereo not given) | -0.065% | –
CC1=NOC(=O)/C1=C\c1ccccc1 | – | 16.8 µM (active)
O=C(c1cccs1)N1C[C@H](n2cc(C3CC3)nn2)[C@@H](O)C[C@@H]1c1ccccc1 | 0.263% | –
O=S1(=O)CC(N2CCN(CCO)CC2)CN1Cc1cn(Cc2ccc(Cl)cc2)nn1 (stereo not given) | -4.51% | –
N#Cc1ccccc1-n1c(N)c(C(=O)N2CCCC2)sc1=S | – | 4.23 µM (active)
COC(=O)C[C@@H]1C=C[C@@H](NS(=O)(=O)c2cccc(OC)c2)[C@@H](CO)O1 | -1.82% | –
O=C(Nn1c(SCc2ccc([N+](=O)[O-])cc2)nc2ccccc2c1=O)c1ccc(F)cc1 | -14.4% | –
COc1cccc(CSc2nc3nc(C)cc(C)n3n2)c1 | -14.8% | –
COc1ccc(C2C(C#N)=C(N)N(c3ncn[nH]3)C3=C2C(=O)CCC3)cc1 (stereo not given) | – | 26.7 µM (active)
O=S1(=O)CC(N2CCN(CCO)CC2)CN1C1CCCC1 (stereo not given) | 3.7% | –

Compound | max response, negative = inhibition | Potency
COc1cc2ccc(C(C)=O)c(O)c2cc1OC | -1.98% | –
COc1ccc(-c2ccc(CN3C(C(C)C)C(=O)N(Cc4cn(CC5CCCCC5)nn4)CCS3(=O)=O)cc2)cn1 (stereo not given) | -14.8% | –
CCc1cc(=O)oc2c(C)c(OCC(=O)NCCN3CCOCC3)ccc12 | – | 21.2 µM (active)
CC(C)c1ccc2c(c1)c(SC(C)(C)C)c(CC(C)(C)C(=O)O)n2Cc1ccc(Cl)cc1 | – | 16.8 µM (active)
CC(Sc1ccc(S(=O)(=O)N2CCN(C)CC2)cn1)C(=O)NC1CCCC(C)C1C (stereo not given) | -3.15% | –
O=C(COc1ccccc1)Nc1ccc(C(=O)N2CCCC2)cc1 | -9.45% | –
O=S1(=O)CC(N2CCN(CCO)CC2)CN1Cc1cn(Cc2cccc(Cl)c2)nn1 (stereo not given) | -6.24% | –
CCC(=O)Nc1ccc(Nc2nc(Cl)nc(Nc3ccc(NC(=O)CC)cc3)n2)cc1 | -16.7% | –
O=C(CCc1ccccc1)Nc1nn[nH]n1 | – | 26.7 µM (active)
C=CCOc1ccc(/C=N/NC(=O)C(C)Sc2ccccn2)cc1OCC (stereo not given) | -12.5% | –
CCOC1=C2CN(S(=O)(=O)c3ccc(C)cc3)[C@H](c3cccs3)C[C@H]2[C@H]2C(=O)N(c3ccccc3)C(=O)[C@H]2C1 | -0.0091% | –
COCCCNC(=O)Cn1c(=O)n(Cc2ccccc2Cl)c(=O)c2cc(OC)c(OC)cc21 | – | 29.9 µM (active)
CC(C)Nc1ncnc2c1ncn2[C@H]1CN(Cc2ccncc2)C[C@@H](CO)O1 | 0.157% | –
CCOC(=O)c1c(NC(=S)NC(=O)/C=C/c2cccs2)sc(C)c1C | -3.87% | –
OC[C@@H]1CN(Cc2ccc(F)cc2)C[C@H](n2cnc3c(NC4CCCC4)ncnc32)O1 | -5.68% | –
CCc1ccccc1NC(=O)CN(C)S(=O)(=O)c1ccc2c(c1)c(=O)n(C)c(=O)n2C | -2.91% | –
Cc1nc(SCC(=O)N2CC(=O)Nc3ccccc32)c2c(C)c(C)sc2n1 | -1.22% | –
CCCCC(=O)NC(c1ccc(OC)c(OC)c1)c1ccc2cccnc2c1O (stereo not given) | -4.18% | –
Cc1cc(NC(=O)CSc2nnc(-c3ccco3)n2N)no1 | -3.98% | –
CCc1nnc(SCc2cccc(F)c2)nc1CC | 1.21% | –
CCc1nc2c(OCCOc3ccccc3)cccn2c1N(C)C(=O)c1ccccc1F | -11.2% | –
CC1(C(=O)Nc2ccccc2Br)CCN1C(=O)CC1CC1 (stereo not given) | -11.1% | –

Compound | max response, negative = inhibition | Potency
COCCNC(=O)Nc1ccc2nc(-c3ccco3)c(-c3ccco3)nc2c1 | – | 21.2 µM (active)
CCC(C(=O)NC(C)(C)C)n1c(-c2ccccc2)nc2ccccc21 (stereo not given) | 0.0436% | –
COc1ccc2[nH]cc(CCN3C(=O)c4ccc(C(=O)O)cc4C3=O)c2c1 | -13.3% | –
Cc1ccc(Cn2cc(CN3CC(N4CCN(C)CC4)CS3(=O)=O)nn2)cc1 (stereo not given) | -1.82% | –
CC1(C(=O)NS(=O)(=O)c2ccccc2)CCN1C(=O)C1CCCCC1 (stereo not given) | -5.58% | –
CCn1cc(CCC(=O)NCc2ccc(F)cc2)c2ccccc21 | – | 23.8 µM (active)
Cc1ccc(S(=O)(=O)N2[C@@H](c3cccc(Cl)c3)C(C(=O)O)=CC[C@H]2c2ccc(Cl)c(Cl)c2)cc1 | – | 21.2 µM (active)
CCOc1ccccc1NC(=O)CCS(=O)(=O)c1cccc2nsnc12 | 7.52% | –
CC(C)(C)NC(=O)NC(=O)COC(=O)Cn1c(C(F)(F)F)nc2ccccc21 | -11.6% | –
O=C(C=CC(=O)Nc1ccc(F)cc1F)Nc1ccc(F)cc1F | 0.443% | –
COc1ccc(C(O)c2nc(-c3ccc(OC)nc3)cs2)cc1 (stereo not given) | 6.19% | –
CCCNC(=O)C1(C)CCN(C(=O)c2ccc(F)cc2Cl)C1 (stereo not given) | -7.53% | –
Cn1c(=O)[nH]c(=O)c2c1nc(N(CCO)Cc1ccccc1)n2Cc1ccccc1Cl | -7.01% | –
CCCc1nc2c3ccccc3ccn2c1Cc1ccccc1C(F)(F)F | -6.42% | –
COc1ccc(C(=O)Nc2ccc(F)cc2F)cc1 | -1.72% | –
COC(=O)C(Cc1c[nH]c2ccccc12)NC(=O)CCNC(=O)c1ccco1 (stereo not given) | 3.99% | –
COc1ccc(CNC(=O)C(C)n2nc(C)c3c(C)n(-c4ccccc4)nc3c2=O)c(OC)c1 (stereo not given) | – | 26.7 µM (active)
O=c1oc2cc(O)ccc2cc1-c1ccc(F)cc1 | – | 3.36 µM (active)
COc1ccc(/C=C2\SC(=S)N(CCC(=O)N3CCOCC3)C2=O)cc1OC | -7.23% | –
